This is an account of results in PubChem BioAssay (NCATS).

The nature of assay [1]: qHTS profiling of the MIPE4 collection as inhibitors of Plasmodium falciparum (3D7) proliferation (AID 743344).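 Also: scaled between DMSO vehicle wells and 0.29 µM artemisinin as full inhibition.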 Conditions: P. falciparum 3D7 in erythrocytes, SYBR Green DNA fluorescence, 72 h; at 28.5 µM unless noted. The method, boiled down:
(§1)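 Erythrocytes infected with P. falciparum (0.3% parasitemia, 2.5% hematocrit) incubated with compounds 72 h at 37 C, 5% CO2. Lysis with saponin/Triton buffer containing SYBR Green I, overnight at room temperature in the dark; DNA fluorescence (485/535 nm) normalised to 0.29 uM artemisinin and DMSO.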

The nature of assay [2]: qHTS profiling of the MIPE4 collection as inhibitors of Plasmodium falciparum (DD2) proliferation (AID 743345). Conditions: P. falciparum Dd2 in erythrocytes, SYBR Green DNA, 72 h; at 28.5 µM unless noted. The method, boiled down: as §1
Assay [3] can be described thus: qHTS profiling of the MIPE4 collection as inhibitors of Plasmodium falciparum (DD2) proliferation (Rep 2) (AID 743346). To be noted: P. falciparum Dd2 in erythrocytes, SYBR Green DNA, 72 h; at 28.5 µM unless noted. In short, it runs like this: as §1
Background: qHTS replaces the single test concentration by a dilution series.

Assay [4] can be described thus: qHTS profiling of the MIPE4 collection as inhibitors of Plasmodium falciparum (HB3) proliferation (AID 743347).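 Also: plate controls were DMSO vehicle wells for no effect and artemisinin wells for full effect.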 To be noted: P. falciparum HB3 in erythrocytes, SYBR Green DNA, 72 h; at 28.5 µM unless noted. In short, it runs like this:
as §1

A short description of assay [5]: High-throughput drug toxicity screening in the BPDCN cell line Gen2.2 (AID 1224824).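 Also: cells exposed to compounds for 48 h before reading.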 To be noted: Gen2.2 BPDCN cells; at 45.8 µM (top of the series) unless noted. In short, it runs like this: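 Gen2.2 cells (500/well) in phenol red-free RPMI with 10% FBS were exposed to compounds for 48 h at 37 °C, 5% CO2. Viability was read by CellTiter-Glo luminescence and normalized to DMSO (100%) and 9.2 uM bortezomib (0%).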

Assay [6] can be described thus: High-throughput drug toxicity screening in the BPDCN cell line Cal-1 (AID 1224825). Conditions: Cal-1 BPDCN cell viability, qHTS; at 45.8 µM (top of the series) unless noted. In short, it runs like this: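 500 Cal-1 cells/well, RPMI + glutamine + 10% FBS (phenol red-free); cpd added by pin tool; 48 h, 37C, 5% CO2; CTG 15 min RT, lumi read. Normalised: DMSO 100%, bortezomib 9.2 uM 0%.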

Assay [7] can be described thus: qHTS assay for measurement of the activity of small molecule inhibitors on Zika virus induced Caspase-3 activity in human iPSC derived neural progenitor cells (hNPCs) (AID 1224857; active = well fitted inhibition curve with a large enough effect; also: % of control where 0% means no effect; nearly all actives have a fitted effect of over 65% in size). In short, it runs like this:
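After overnight (16–20 h) culture at 350 cells/well, hNPCs get compound, then ZIKV 2 FFU/cell one hour later. Six hours on, Caspase-Glo 3/7 is added and luminescence measured.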

The nature of assay [8]: qHTS assay for measurement of the activity of small molecule inhibitors on Zika virus induced Caspase-3 activity in human astrocytoma cells (AID 1224859; active = well fitted inhibition curve with a large enough effect;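 also: plate controls were ZIKV-infected untreated cells for no effect and uninfected cells for full effect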). In short, it runs like this:
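Inhibition of Zika-induced caspase-3/7 activity: SNB-19 cells, 1 h compound pretreatment, ZIKV 2 FFU/cell for 6 h at 37 C, Caspase-Glo luminescence read-out.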

Inconclusive results are not listed. The source made the active and inactive calls. Unless noted, no rule for the calls is given here.

Regarding `CN[C@@H](C)C(=O)N[C@H]1CN(C(=O)CC(C)C)CC[C@H]2CC[C@@H](C(=O)NC(c3ccccc3)c3ccccc3)N2C1=O`, in assay [1], the parasite growth, % of DMSO control worked out at 69.1%. Also, the parasite growth remaining, % of DMSO control (lower = more inhibition) in assay [2] was found to be 55%. In assay [3], the parasite growth, % of control (lower = inhibition) was 27.9%. The growth, % of control in assay [4] stood at 72.2%. The cell viability, % of control (lower = more cytotoxic) in assay [5] came out at 19.5%. In assay [6], the viability (% of control) came to 9.02%. In addition, the Potency result in assay [7] and in assay [8] was “inactive” each time.

Consider `CC1CCC(C(=O)N(c2cc(C#CC(C)(C)C)sc2C(=O)O)C2CCC(O)CC2)CC1` (stereo unspecified), for which the parasite growth, % of DMSO control in assay [1] was 4.72%. Also, in assay [2], the parasite growth remaining, % of DMSO control (lower = more inhibition) was determined as 54.5%. In addition, in assay [3], the parasite growth, % of control (lower = inhibition) worked out at 9.42%. In assay [4], this compound showed a growth, % of control of 3.91%. The cell viability, % of control (lower = more cytotoxic) in assay [5] was 50.9%. Moreover, the viability (% of control) in assay [6] is 92%. For the same compound, the Potency result in assay [7] and in assay [8] was “inactive” in each case.

As to `CO[C@H]1C[C@@H]2CC[C@@H](C)[C@@](O)(O2)C(=O)C(=O)N2CCCC[C@@H]2C(=O)O[C@H]([C@H](C)C[C@@H]2CC[C@H](OP(C)(C)=O)[C@H](OC)C2)CC(=O)[C@H](C)C=C(C)[C@@H](O)[C@@H](OC)C(=O)[C@H](C)C[C@H](C)C=CC=CC=C1C`, in assay [1], the parasite growth, % of DMSO control is 4.92%. In addition, the parasite growth remaining, % of DMSO control (lower = more inhibition) in assay [2] was found to be 6.6%. Moreover, the parasite growth, % of control (lower = inhibition) in assay [3] is 9.19%. Besides, the growth, % of control in assay [4] was determined as 8.46%. Moreover, in assay [5], the cell viability, % of control (lower = more cytotoxic) was found to be 10.4%. Further, the viability (% of control) in assay [6] turned out to be 5.8%. The Potency result in assay [7] and in assay [8] was “inactive” throughout.

For `CO[C@H]1C[C@@H]2CC[C@@H](C)[C@@](O)(O2)C(=O)C(=O)N2CCCC[C@@H]2C(=O)O[C@H]([C@H](C)C[C@@H]2CC[C@H](OC(=O)C(C)(CO)CO)[C@H](OC)C2)CC(=O)[C@H](C)C=C(C)[C@@H](O)[C@@H](OC)C(=O)[C@H](C)C[C@H](C)C=CC=CC=C1C`, in assay [1], the parasite growth, % of DMSO control stood at 5.79%. Besides, in assay [2], the parasite growth remaining, % of DMSO control (lower = more inhibition) turned out to be 6.2%. In addition, in assay [3], the parasite growth, % of control (lower = inhibition) came to 9.78%. In addition, in assay [5], the cell viability, % of control (lower = more cytotoxic) worked out at 6.71%. In assay [6], the viability (% of control) is 3.11%. The Potency entry in assay [7] and in assay [8] was “inactive” in each case.

Take `O=C(OCC#CCSc1nnc(-c2cccc3ccccc23)o1)c1cc2ccccc2s1`: in assay [1], the parasite growth, % of DMSO control is 49.1%. The parasite growth remaining, % of DMSO control (lower = more inhibition) in assay [2] is 83%. Further, the parasite growth, % of control (lower = inhibition) in assay [3] stood at 64.2%. Also, in assay [4], the growth, % of control was 44.7%. Also, the cell viability, % of control (lower = more cytotoxic) in assay [5] was 91.8%. The viability (% of control) in assay [6] came to 118%. Besides, the Potency result in assay [7] and in assay [8] was “inactive” in each case.

For the compound `CC(C)n1nc(-c2ccc3oc(N)nc3c2)c2c(N)ncnc21`, the parasite growth, % of DMSO control in assay [1] came to 5.01%. Also, in assay [2], the parasite growth remaining, % of DMSO control (lower = more inhibition) worked out at 9.14%. Besides, the parasite growth, % of control (lower = inhibition) in assay [3] was 6.88%. This compound also returned a growth, % of control in assay [4] of 4.46%. Besides, the cell viability, % of control (lower = more cytotoxic) in assay [5] was 1.63%. Moreover, the viability (% of control) in assay [6] turned out to be 8.31%. For the same compound, the Potency entry in assay [7] and in assay [8] was “inactive” throughout.

`NS(=O)(=O)c1ccc(NC2=CC(=O)c3ccccc3C2=O)cc1` registered a parasite growth, % of DMSO control in assay [1] of 6.05%. For the same compound, the parasite growth remaining, % of DMSO control (lower = more inhibition) in assay [2] came to 9.74%. Further, in assay [3], the parasite growth, % of control (lower = inhibition) came to 8.91%. Further, the growth, % of control in assay [4] was found to be 3.54%. Also, in assay [5], the cell viability, % of control (lower = more cytotoxic) was found to be 162%. Moreover, the viability (% of control) in assay [6] was 88.5%. The Potency entry in assay [7] and in assay [8] was “inactive” in each case.

On to `Cc1ccc(/C=N/NC(=O)c2ccccc2Oc2ccccc2)o1`, for which the parasite growth, % of DMSO control in assay [1] came to 82.9%. In addition, in assay [2], the parasite growth remaining, % of DMSO control (lower = more inhibition) amounted to 103%. In addition, the parasite growth, % of control (lower = inhibition) in assay [3] turned out to be 120%. Further, in assay [5], the cell viability, % of control (lower = more cytotoxic) turned out to be 76%. The viability (% of control) in assay [6] was determined as 18.6%. Besides, the Potency result in assay [7] and in assay [8] was “inactive” throughout.

With `CCN(CC)CCOc1ccc(C(=C(Cl)c2ccccc2)c2ccccc2)cc1`, in assay [1], the parasite growth, % of DMSO control worked out at 5.06%. Moreover, the parasite growth remaining, % of DMSO control (lower = more inhibition) in assay [2] stood at 9.72%. Further, the parasite growth, % of control (lower = inhibition) in assay [3] is 6.97%. The compound also had a growth, % of control in assay [4] of 9.51%. For the same compound, in assay [5], the cell viability, % of control (lower = more cytotoxic) was 136%. Also, the viability (% of control) in assay [6] stood at 50.6%. The Potency result in assay [7] and in assay [8] was “inactive” in each case.

`O=C(Nc1ccccc1Br)N[C@@H]1CCN(c2ccc(C(F)(F)F)cn2)C1`: the parasite growth, % of DMSO control in assay [1] was 73.6%. In addition, the parasite growth remaining, % of DMSO control (lower = more inhibition) in assay [2] came out at 96.2%. Moreover, the parasite growth, % of control (lower = inhibition) in assay [3] came out at 82.5%. In assay [4], this compound registered a growth, % of control of 71.2%. Besides, the cell viability, % of control (lower = more cytotoxic) in assay [5] is 266%. In assay [6], the viability (% of control) came out at 101%. The Potency result in assay [7] and in assay [8] was “inactive” throughout.

Compound `CN(C[C@@H]1COCCO1)S(=O)(=O)Nc1ccc2ccc3ncc(-c4cnn(C)c4)cc3c(=O)c2c1` came in with a parasite growth, % of DMSO control in assay [1] of 13.4%. Further, in assay [2], the parasite growth remaining, % of DMSO control (lower = more inhibition) worked out at 47.9%. Also, in assay [3], the parasite growth, % of control (lower = inhibition) turned out to be 21.5%. The growth, % of control in assay [4] worked out at 7.9%. In addition, the cell viability, % of control (lower = more cytotoxic) in assay [5] came out at 12.9%. In assay [6], the viability (% of control) is 7.57%. The Potency entry in assay [7] and in assay [8] was “inactive” in each case.
